HepG2 viability: qHTS for Inhibitors of TGF-b: Cytotox Counterscreen; actives 0.76% (n = 410,000); HepG2 CAGA-GFP viability, ATP luminescence, 18 h; AID 588856, 2011; Potency, µM (series often up to 46.1 µM), inactives show at the top dose activity change, negative = cytotoxicity, actives largely listed as cytotoxic
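CellTiter-Glo luminescence gave cytotoxicity after 18 hours at 37 degrees C. The cells were HepG2 CAGA-GFP in 1% FBS DMEM, stimulated with 500 pg/mL TGF-beta after compound addition. %Activity was normalised to no-cell wells (complete cell-killing) and DMSO (no toxicity), and curves were fitted and classified.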
ATXN2 expr inh: Primary qHTS for Inhibitors of ATXN expression; AID 1745845, 2022; Potency, µM (titrated, usually from 57 µM), without a hit: at the top dose activity change, negative = inhibition, usual class: inhibitors; actives 0.72% (n = 360,000); HEK-293 ATXN2-luciferase reporter, luminescence, 24 h; also: % is scaled to controls: 0 for no effect and ±100 for the full control effect; nearly all actives have a fitted effect of over 55% in size
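ATXN2-luciferase reporter cells (luciferase flanked by upstream and downstream ATXN2 gene portions) were treated 24 h at 37 °C with compounds at up to 57 uM. SteadyGlo luminescence gave expression; GF-AFC fluorescence gave viability.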
DT40 TDP1 no CPT: qHTS for Inhibitors of human tyrosyl-DNA phosphodiesterase 1 (TDP1): qHTS in cells in absence of CPT; DT40 Tdp1-/- hTDP1 cells, no CPT, ATP luminescence, 48 h; Potency, µM (top dose mostly 46.2 µM), for the others: top-dose activity change, negative = growth inhibition, most hits filed as inhibitors; actives 15% (n = 420,000); also: % is scaled to controls: 0 for no effect and ±100 for the full control effect; nearly all actives have a fitted effect of over 55% in size
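Growth of hTDP1-complemented DT40 Tdp1-knockout cells is measured by ATP luminescence after at least 48 hr compound exposure at 37 °C, with DMSO substituting for the 20 nM CPT used in the parallel screen.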
TGFb SMAD3 inh: qHTS for Inhibitors of TGF-b; HepG2 CAGA-GFP TGF-b/SMAD3 reporter, GFP fluorescence, 18 h; TGF-beta stimulated, 500 pg/mL final; Potency, µM (highest dose often 46.1 µM), without a hit: top-dose activity, negative = inhibition, hits mostly inhibitors; actives 1.2% (n = 410,000); also: % is scaled to controls: 0 for no effect and ±100 for the full control effect; nearly all actives have a fitted effect of over 65% in size
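GFP signal (ex488/em500-530) from TGF-beta-stimulated HEPG2 CAGA-GFP cells, 500 pg/mL final, 18 h at 37 degrees C in DMEM plus 1% FBS, normalized to unstimulated and DMSO-stimulated controls.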
ATXN viability: Viability Counterscreen for Primary qHTS for Inhibitors of ATXN expression | actives 0.49% (n = 400,000) | AID 651635, 2014 | S2 cells (HEK-293 line with an ATXN2-luciferase reporter) viability, CellTiter-Fluor protease fluorescence, 24 h | Potency, µM (doses to about 56.7 µM), usual class: cytotoxic; also: nearly all actives have a fitted effect of over 40% in size
TDP1 cell CPT: qHTS for Inhibitors of human tyrosyl-DNA phosphodiesterase 1 (TDP1): qHTS in cells in presence of CPT; actives 12% (n = 420,000); Potency, µM (doses to about 46.2 µM), inactives show at the highest dose activity change, negative = growth inhibition, actives largely listed as inhibitors; chicken DT40 Tdp1-/-;hTDP1 cells + 20 nM CPT, ATP luminescence, 48 h; also: % is scaled to controls: 0 for no effect and ±100 for the full control effect; nearly all actives have a fitted effect of over 55% in size
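Chicken DT40 Tdp1-/- cells complemented with human TDP1, 400 cells/well, exposed to compounds plus 20 nM camptothecin for at least 48 h at 37 C; viability read as ATP content by CellTiter-Glo luminescence.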
Active calls of the source: *; i = inactive; u = inconclusive; x = not tested or not shown; [ ] = remark or other dose. In the library only some 17% were active in any assay of this set; here they are far more common. Calls follow the shape of the dose curve; as a rule, active = well fitted curve in the direction sought with a large enough effect; inconclusive = small, poorly fitted or top-dose-only effect, or another doubt; inactive = no such curve, though single readings can be large; an effect the other way counts as inactive or inconclusive. Potency is read from the fitted curve at half-maximal effect.

SMILES	HepG2 viability	ATXN2 expr inh	DT40 TDP1 no CPT	TGFb SMAD3 inh	ATXN viability	TDP1 cell CPT
COc1ccc(-n2c(C)nc3c(cnn3-c3ccc(Cl)cc3)c2=O)cc1	-27%	-3%	u	0%	u	u
Cc1ccc2cccc(OCCOCCOc3ccccc3Br)c2n1	-37%	-2%	21µM*	-11%	i	u
c1ccc(CNc2nc(NCC3CC3)nc3cc(-c4ccccc4)sc23)cc1	-93%	u	10µM*	u	u	9.2µM*
O=[N+]([O-])c1ccc(C(O)C(CO)NC(=S)Nc2ccccc2)cc1 (centres undefined)	6%	-20%	u	9%	u	16µM*
CCOc1ccccc1CNC(=O)c1cc2n(n1)CCCN(Cc1ccc(C)cc1)C2=O	-27%	-10%	15µM*	u	u	16µM*
C(=C\c1ccnc2ccccc12)/c1cccnc1	-36%	x	13µM*	3%	x	u
O=C1N/C(=N\N=C\c2cccnc2)SC1Cc1ccc(SC(F)F)cc1 (centres undefined)	9%	13µM*	3.7µM*	-8%	u	2.9µM*
COc1cc(OC)c(C(=O)OCC(=O)Nc2cccc(S(=O)(=O)NC3=NCCCCC3)c2)cc1OC	2%	-4%	u	-2%	i	u
COc1ccccc1CNC(=O)CN1C(=O)NC2(CCCC2)C1=O	5%	4%	17%	14%	i	24%
CCC(CC)CN1C(N(C)C)=NC[C@@H]1CC(C)C	-7%	-17%	18µM*	-7%	i	16µM*
COC(=O)Nc1nc(-c2ccccc2)c(C(=O)c2ccc(Cl)cc2)s1	7%	-13%	0.65µM*	u	u	0.58µM*
COc1ccc(N2CCN(C(=O)c3ccc(CS(=O)c4cccc(Cl)c4)o3)CC2)cc1 (centres undefined)	-9%	x	15µM*	-2%	u	16µM*
COc1cc2c(c(OC)c1OC)-c1c(cc3c(c1OC)OCO3)C1OC2[C@@H](C)[C@H]1C (some centres undefined)	0%	2%	u	1%	i	u
O=C(Nc1ccc(Cl)cc1)C1CCN(C(=O)c2ccco2)CC1	-4%	1%	-20%	0%	i	1%
O=C(Nc1ccccc1F)C1COc2ccccc2O1 (centres undefined)	7%	x	7%	0%	i	-19%
CCN(CC)S(=O)(=O)c1ccc(NC(=O)c2ccc(OCC3CCCO3)cc2)cc1 (centres undefined)	-44%	u	15µM*	u	i	23µM*
COc1ccc(C2/C=C\CN3CCC[C@H]3C(=O)N2Cc2ccc(F)cc2)cc1 (some centres undefined)	3%	3%	23µM*	-1%	i	u
O=C(NC1CCCC1)C(c1ccccc1)N(Cc1ccc2c(c1)OCO2)C(=O)Cc1cccs1 (centres undefined)	3%	-4%	u	-25%	i	u
c1ccc(CCn2c3ccccc3c3nnc(SCc4ccc5nonc5c4)nc32)cc1	-32%	51%	16µM*	-5%	i	15µM*
O=S(=O)(c1c(F)cccc1F)N1CCCC2CCCCC21 (centres undefined)	-24%	1%	21µM*	u	i	u
C=C1C(=O)C2=CC1CCC(=O)C1(C)CCC(OC(C)=O)C(C)(C)C1CC2O (centres undefined)	-98%	u	2.1µM*	2.8µM*	x	2.1µM*
NC1=NC(c2ccc(Cl)cc2)N(c2ccc(S(N)(=O)=O)cc2)C(N)=N1 (centres undefined)	15%	x	-5%	32%	i	5%
COc1ccc([N+](=O)[O-])cc1COc1ccc2c(-c3ccccc3)cc(=O)oc2c1	1%	-2%	-9%	7%	i	u
CCCOc1ccc2[nH]cc(C(=O)O)c(=O)c2c1	12%	-5%	u	0%	i	-30%
C=C1CCC2C(C)(CO)C(O)CCC2(C)C1C/C=C1\C(=O)OCC1O (centres undefined)	x	x	5µM*	x	x	4µM*
SMILES	HepG2 viability	ATXN2 expr inh	DT40 TDP1 no CPT	TGFb SMAD3 inh	ATXN viability	TDP1 cell CPT
Cc1ccc(-c2noc(-c3ccc(NCc4cccnc4)c([N+](=O)[O-])c3)n2)cc1	2%	23%	5.2µM*	13%	i	u
CCOC(=O)Cn1nnnc1C(CC)N(Cc1ccccc1)Cc1cc2cc(C)ccc2[nH]c1=O (centres undefined)	-11%	22%	-29%	7%	i	u
O=c1cc(Nc2ccc3c(c2)OCCO3)[nH]c(=O)n1-c1ccc(Cl)cc1	-1%	-15%	18µM*	4%	i	23µM*
COc1ccccc1CNC(=O)CCCn1c(=O)c2ccccc2n(Cc2ccccc2F)c1=O	-2%	10%	7.3µM*	7%	i	9.2µM*
Cc1ccc(CN2CCN(C(=O)c3cccc4ccccc34)CC2)cc1	-30%	0%	23µM*	u	i	u
Cc1c(Br)c([N+](=O)[O-])nn1CCCC(=O)NC(C)c1ccccc1 (centres undefined)	2%	x	-9%	0%	i	3%
CN(C)C(CNC(=O)c1ccc2c(=O)n(-c3ccccc3F)c(=S)[nH]c2c1)Cc1ccccc1 (centres undefined)	-28%	-7%	18µM*	-6%	i	26µM*
COC(=O)c1cc(S(=O)(=O)NCc2ccccc2)c[nH]1	-1%	-8%	-9%	3%	i	-10%
Cc1cc(C)cc(N(CC(=O)NC2CCCC2)C(=O)CCC(=O)Nc2nc(C)cs2)c1	-6%	-8%	-21%	u	i	-26%
CCOC(=O)c1c(CC(C)C)csc1NC(=O)COC(=O)C1=NNC(=O)CC1	4%	-3%	-29%	13%	i	-25%
Cc1cccc(COCC(Cc2ccccc2)N2CCN(C(=O)c3cccc(C)c3)CCC2=O)c1 (centres undefined)	-30%	-29%	u	u	u	u
CN(Cc1ccccc1)CC(O)COc1ccc(CNCCc2cccnc2)cc1 (centres undefined)	-1%	x	u	32%	u	u
COc1ccc(Cl)cc1NC(=O)CN(C)CC(=O)Nc1ccccc1-c1ccccc1	10%	-11%	23µM*	-6%	i	18µM*

Screening data from PubChem.
